Assay [1] is described as follows: binders of probe aFSTL3 on microarray, primary screen, stem cell growth factor project, biochemical, small-molecule microarray, fluorescence 635/667 (AID 1064).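 Note: measures binding of the biotinylated anti-FSTL3 antibody to printed compounds.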 The settings on record: higher = more signal.
Assay [2] in a line: binders from COS7 lysate, DM2A8 probe, primary screen, torsin A project, cell lysate, small-molecule microarray, fluorescence 635/667 (AID 1065). The settings on record: higher = more signal, COS7 lysate expressing mutant human TOR1A.
Assay [3] in a line: binders of probe aFGF2 on microarray, primary screen, stem cell growth factor project, biochemical, small-molecule microarray, fluorescence 635/667 (AID 1067).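 Note: measures binding of biotinylated aFGF2 protein to printed compounds on slides; z-score merges feature fluorescence and signal-to-noise across triplicate slides.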 The following applies: higher = more signal.
A short description of assay [4]: binders of probe aFGF10 on microarray, primary screen, stem cell growth factor project, biochemical, small-molecule microarray, fluorescence 635/667 (AID 1071).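 Note: score merges 667 nm spot intensity and signal to noise from triplicate slides.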 The settings on record: higher = more signal.
Assay [5] has as its target Neurogenic locus notch homolog protein 2 (Homo sapiens) (UniProt Q04721). Briefly: Notch2 binders on small-molecule microarrays, primary screen, biochemical, small-molecule microarray, 635 nm fluorescence, stem cell growth factors (AID 1073). The settings on record: Notch2 binding, higher = more signal.
Assay [6] concerns the target Pro-neuregulin-1, membrane-bound isoform (Homo sapiens) (UniProt Q02297). In words: NRG1 binders on small-molecule microarrays, primary screen, psychiatric disease protein project, biochemical, small-molecule microarray, fluorescence 635/667 (AID 1075).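 Note: score combines 667 nm spot fluorescence with signal to noise.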 The following applies: NRG1 binding, 635 nm fluorescence, higher = more signal.
Assay [7] has as its system Neuregulin-1 EGF-like domain. In words: binders of neuregulin-1 EGF-like domain, primary screen, biochemical, small-molecule microarray, 635 nm fluorescence (AID 1081).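 Note: binding of the protein to compounds printed on small-molecule microarray slides.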 The settings on record: small-molecule microarray binding, higher = more signal.
Assay [8] can be described thus: FRG1 promoter luciferase signal modulators, primary screen, FRG1 inhibition for FSHD, cell-based, C2C12 myotubes, firefly/Renilla luciferase, luminescence (AID 1084). The following applies: higher = more signal, called active from +8 up or from −8 down.
The nature of assay [9]: binders of probe aFST on microarray, primary screen, stem cell growth factor project, biochemical, small-molecule microarray, fluorescence 635/667 (AID 1086).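 Note: score merges 667 nm fluorescence with signal-to-noise of each printed compound spot.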 The settings on record: higher = more signal.
Assay [10] in a line: binders of probe aHhip on microarray, primary screen, stem cell growth factor project, biochemical, small-molecule microarray, fluorescence 635/667 (AID 1087).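 Note: score merges spot fluorescence at 667nm with spot signal to noise ratio.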 The settings on record: higher = more signal.
The subject of assay [11] is PRMT1 (protein arginine N-methyltransferase 1). Briefly: PRMT1 binders on small-molecule microarrays, primary screen, biochemical, small-molecule microarray, 635 nm fluorescence (AID 1088).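 Note: binding of Prmt1 protein to compounds spotted on small-molecule microarray slides.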 The settings on record: small-molecule microarray binding, higher = more signal.
Assay [12] can be described thus: yeast growth modulation, basal conditions, primary screen, YJM789 clinical isolate, OD600, 24 h (AID 1089).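 Note: growth of clinical yeast isolate S. cerevisiae YJM 789 seeded 1000 cells per well; test concentration not given here.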 The settings on record: S. cerevisiae YJM789 growth, higher = more signal, called active from +8 up or from −8 down.
A short description of assay [13]: fission yeast growth modulation, primary screen, strain 972, OD600, 24 h, no modulator (AID 1090).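 Note: basal condition with compound alone and no growth modifier present; test concentration not given here.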 The settings on record: S. pombe 972 growth, higher = more signal, called active from +8 up or from −8 down.
Assay [14] is described as follows: S. cerevisiae growth modulation with rapamycin, primary screen, strain BY4716, OD600, 96 h (AID 1091). Note: test concentration not given here. The settings on record: higher = more signal, called active from +8 up or from −8 down.
Assay [15] has as its target Torsin-1A-interacting protein 2 (Homo sapiens) (UniProt Q8NFQ8). Briefly: LULL1 binders on small-molecule microarray, primary screen, cell lysate, human LULL1 lysate, 635/667 nm fluorescence (AID 1092).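 Note: probe is lysate of COS7 cells overexpressing human LULL1; score merges per-feature 667 nm fluorescence with signal-to-noise.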 The settings on record: hLULL1 lysate binding, 635 nm fluorescence, higher = more signal.
Assay [16] can be described thus: E. coli growth modulation, two-sided OD650, primary screen, E. coli filamentation project, strain DRC41, 24 h (AID 1093).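 Note: MC1000 strain lacking acrAB efflux and sulA so SOS filamentation is blocked; test concentration not given here.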 The settings on record: OD650, 24 h, higher = more signal, called active from +8 up or from −8 down.
The nature of assay [17]: small-molecule microarray binders of probe aLefty2, primary screen, biochemical, biotinylated probe, 635/667 nm fluorescence (AID 1094).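 Note: score merges spot fluorescence near 667 nm with spot signal-to-noise ratio.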 The settings on record: higher = more signal.
In assay [18] the test system is Noggin (protein binding on small-molecule microarray). Briefly: Noggin binders on small-molecule microarray, primary screen, biochemical, 635/667 nm fluorescence (AID 1095).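 Note: score merges 667 nm feature fluorescence with signal to noise over triplicate slides.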 The settings on record: 635 nm fluorescence, higher = more signal.
Assay [19] addresses Neurogenic locus notch homolog protein 3 (Homo sapiens) (UniProt Q9UM47). In words: NOTCH3 binders on small-molecule microarray, primary screen, biochemical, 635/667 nm fluorescence (AID 1096). The settings on record: NOTCH3 binding, 635 nm fluorescence, higher = more signal.
Assay [20] can be described thus: small-molecule microarray binders of probe aEGFR, primary screen, biochemical, biotinylated probe, 635/667 nm fluorescence (AID 1097).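 Note: probe is a biotinylated anti-EGFR antibody binding compounds printed on slides; score combines fluorescence near 667 nm and signal to noise of each spot.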 The following applies: higher = more signal.

The structures appear in SMILES notation. Active and inactive are the calls of the source.

Chain of Pro-neuregulin-1, membrane-bound isoform (Homo sapiens) (Q02297 whole entry, looked up, the tested form may be a part, canonical isoform): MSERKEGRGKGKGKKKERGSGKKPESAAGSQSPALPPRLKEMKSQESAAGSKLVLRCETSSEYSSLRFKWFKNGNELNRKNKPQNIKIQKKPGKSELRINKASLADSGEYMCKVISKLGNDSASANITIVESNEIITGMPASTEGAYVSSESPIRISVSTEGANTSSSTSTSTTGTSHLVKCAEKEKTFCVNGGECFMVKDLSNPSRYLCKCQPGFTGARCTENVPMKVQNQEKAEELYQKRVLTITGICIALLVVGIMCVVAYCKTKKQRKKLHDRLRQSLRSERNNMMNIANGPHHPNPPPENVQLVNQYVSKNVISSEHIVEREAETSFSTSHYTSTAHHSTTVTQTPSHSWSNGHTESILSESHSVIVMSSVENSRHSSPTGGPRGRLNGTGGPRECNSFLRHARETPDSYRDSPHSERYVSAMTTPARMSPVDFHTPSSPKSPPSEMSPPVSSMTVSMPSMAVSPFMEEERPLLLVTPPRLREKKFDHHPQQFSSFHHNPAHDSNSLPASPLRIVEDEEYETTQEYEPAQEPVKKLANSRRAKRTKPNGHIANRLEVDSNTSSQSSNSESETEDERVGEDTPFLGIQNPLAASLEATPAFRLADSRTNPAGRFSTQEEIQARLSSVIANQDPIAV
Chain of Torsin-1A-interacting protein 2 (Homo sapiens) (Q8NFQ8 whole entry, looked up): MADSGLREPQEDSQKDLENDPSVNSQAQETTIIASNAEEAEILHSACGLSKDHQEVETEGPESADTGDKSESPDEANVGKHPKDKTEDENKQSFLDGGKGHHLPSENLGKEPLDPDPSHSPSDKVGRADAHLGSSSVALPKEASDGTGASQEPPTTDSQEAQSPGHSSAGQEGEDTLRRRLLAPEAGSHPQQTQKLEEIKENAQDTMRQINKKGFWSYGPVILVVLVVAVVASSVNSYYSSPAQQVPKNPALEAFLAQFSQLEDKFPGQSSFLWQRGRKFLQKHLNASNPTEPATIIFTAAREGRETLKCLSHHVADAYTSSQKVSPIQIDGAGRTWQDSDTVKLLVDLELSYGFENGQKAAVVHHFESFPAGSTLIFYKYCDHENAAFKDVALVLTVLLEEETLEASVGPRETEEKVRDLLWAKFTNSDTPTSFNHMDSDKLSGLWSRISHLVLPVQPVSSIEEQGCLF
Chain of Neurogenic locus notch homolog protein 2 (Homo sapiens) (Q04721 whole entry, looked up, canonical isoform): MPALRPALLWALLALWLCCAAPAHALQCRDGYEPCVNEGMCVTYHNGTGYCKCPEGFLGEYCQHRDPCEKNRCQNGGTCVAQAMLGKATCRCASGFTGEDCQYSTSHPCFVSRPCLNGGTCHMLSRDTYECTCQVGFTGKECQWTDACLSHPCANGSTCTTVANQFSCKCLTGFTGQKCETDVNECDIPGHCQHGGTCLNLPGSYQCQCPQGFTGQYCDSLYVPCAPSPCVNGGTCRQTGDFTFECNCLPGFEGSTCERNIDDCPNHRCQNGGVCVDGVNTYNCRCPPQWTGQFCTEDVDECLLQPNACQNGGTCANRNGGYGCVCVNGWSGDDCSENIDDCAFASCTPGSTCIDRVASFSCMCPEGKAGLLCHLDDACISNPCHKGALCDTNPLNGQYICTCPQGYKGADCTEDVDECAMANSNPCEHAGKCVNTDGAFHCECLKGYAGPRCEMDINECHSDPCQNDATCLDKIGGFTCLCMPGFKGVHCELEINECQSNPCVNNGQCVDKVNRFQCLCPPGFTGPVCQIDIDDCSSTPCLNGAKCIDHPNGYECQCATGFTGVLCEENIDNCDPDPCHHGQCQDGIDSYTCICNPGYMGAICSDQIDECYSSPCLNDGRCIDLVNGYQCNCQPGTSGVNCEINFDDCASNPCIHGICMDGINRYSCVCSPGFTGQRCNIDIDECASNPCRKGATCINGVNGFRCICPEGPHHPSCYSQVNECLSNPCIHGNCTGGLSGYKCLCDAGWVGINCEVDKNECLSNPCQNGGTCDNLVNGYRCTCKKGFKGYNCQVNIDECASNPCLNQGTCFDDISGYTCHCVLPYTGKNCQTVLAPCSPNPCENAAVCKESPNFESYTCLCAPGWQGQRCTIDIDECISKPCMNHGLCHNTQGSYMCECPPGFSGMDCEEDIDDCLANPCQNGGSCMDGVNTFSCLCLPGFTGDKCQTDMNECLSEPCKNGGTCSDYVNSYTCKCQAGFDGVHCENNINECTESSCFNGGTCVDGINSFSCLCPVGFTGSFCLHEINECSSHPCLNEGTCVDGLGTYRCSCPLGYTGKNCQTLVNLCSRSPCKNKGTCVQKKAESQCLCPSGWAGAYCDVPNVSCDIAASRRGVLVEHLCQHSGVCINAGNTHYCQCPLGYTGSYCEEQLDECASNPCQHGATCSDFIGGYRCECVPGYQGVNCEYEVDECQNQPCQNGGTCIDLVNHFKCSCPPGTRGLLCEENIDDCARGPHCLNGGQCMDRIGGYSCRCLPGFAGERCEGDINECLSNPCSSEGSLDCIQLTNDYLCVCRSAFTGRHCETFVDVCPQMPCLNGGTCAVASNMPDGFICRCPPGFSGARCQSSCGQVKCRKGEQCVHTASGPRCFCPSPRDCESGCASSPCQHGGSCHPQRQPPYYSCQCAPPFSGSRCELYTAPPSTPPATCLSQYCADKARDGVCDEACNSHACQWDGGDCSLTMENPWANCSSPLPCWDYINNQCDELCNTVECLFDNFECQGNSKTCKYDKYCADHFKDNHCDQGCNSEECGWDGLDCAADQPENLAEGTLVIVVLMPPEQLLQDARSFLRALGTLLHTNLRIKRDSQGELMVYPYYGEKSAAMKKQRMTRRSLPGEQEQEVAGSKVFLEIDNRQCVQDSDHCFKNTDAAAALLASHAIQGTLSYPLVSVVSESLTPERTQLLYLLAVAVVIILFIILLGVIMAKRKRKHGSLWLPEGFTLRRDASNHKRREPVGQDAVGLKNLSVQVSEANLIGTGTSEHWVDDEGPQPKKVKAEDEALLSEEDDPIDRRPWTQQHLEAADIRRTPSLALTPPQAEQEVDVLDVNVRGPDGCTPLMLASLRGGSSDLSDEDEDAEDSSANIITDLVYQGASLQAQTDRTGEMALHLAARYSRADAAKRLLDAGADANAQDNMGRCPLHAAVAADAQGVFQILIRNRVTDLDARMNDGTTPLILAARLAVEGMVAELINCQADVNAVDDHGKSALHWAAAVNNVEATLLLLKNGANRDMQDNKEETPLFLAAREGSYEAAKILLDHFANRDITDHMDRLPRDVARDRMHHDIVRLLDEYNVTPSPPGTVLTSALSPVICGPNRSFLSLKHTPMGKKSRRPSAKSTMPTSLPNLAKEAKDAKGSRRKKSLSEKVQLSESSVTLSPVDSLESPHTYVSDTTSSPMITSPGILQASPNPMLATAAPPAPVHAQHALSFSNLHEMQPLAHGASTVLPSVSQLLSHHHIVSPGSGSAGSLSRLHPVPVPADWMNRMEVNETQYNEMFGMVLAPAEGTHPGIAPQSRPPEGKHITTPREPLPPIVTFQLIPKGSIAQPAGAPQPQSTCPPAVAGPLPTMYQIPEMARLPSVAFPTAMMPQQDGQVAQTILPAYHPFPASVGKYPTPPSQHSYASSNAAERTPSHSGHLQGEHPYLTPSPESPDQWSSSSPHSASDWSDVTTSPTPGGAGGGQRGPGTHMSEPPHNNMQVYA

Regarding `[N-]=[N+]=NCc1ccccc1[C@@H]1OC(c2ccc(OCCCO)cc2)=N[C@]1(Cc1ccccc1)C(=O)NCC(O)CO` (stereo not given in full), the composite z-score was 0.798 in [1]; 0.42 in assay [2]; 0.126 in assay [3]; 0.343 in [4]; -0.119 in assay [5]; 1.84 in [6]. Also, the composite z-score was determined as 1.2 in assay [7]; 0.421 in [9]; 0.132 in [10]; 1.25 in assay [11]; 3.44 in assay [15]; 0.414 in [17]. For the same molecule, the results for the composite z-score in assay [18], in assay [19] and in assay [20] were 0.238, -0.27 and 0.411, respectively. For the same molecule, the z-score is -0.339 (inactive) in assay [8]; -0.427 (inactive) in assay [12]; 0.0493 (inactive) in assay [13]; -0.659 (inactive) in assay [14]; 0.123 (inactive) in assay [16].

On to `O=C1c2ccccc2[C@](Cc2ccccc2I)(C(=O)NCCN2CCOCC2)[C@H](c2ccc(CO)cc2)N1C1CCCCC1`, for which the composite z-score was 0.446 in assay [1]; 0.473 in assay [2]; -0.0181 in [3]; 0.352 in assay [4]; 1.39 in assay [5]; 0.738 in [6]. In addition, the composite z-score came out at 1.22 in assay [7]; 1.19 in [9]; 0.259 in assay [10]; 1.43 in assay [11]; 1.53 in assay [15]; 0.227 in assay [17]. The composite z-score in [18] amounted to 1.12; in assay [19], 1.06; in assay [20] it was 0.521. Moreover, the z-score is -4.42 (inactive) in assay [8]; -0.139 (inactive) in assay [12]; -0.156 (inactive) in [13]; 0.216 (inactive) in assay [14]; 1.09 (inactive) in assay [16].

Regarding `Cc1ccc(S[C@]2(C(=O)NCCCN(C)C)CC(=O)N(Cc3cc(C(F)(F)F)cc(C(F)(F)F)c3)[C@@H]2c2ccc(CO)cc2I)cc1`, the composite z-score in assay [1] was 0.746; in assay [2], 0.0752; in assay [3], -0.0894; in assay [4], -0.21; in [5], -1.21; in assay [6], 2.07. The composite z-score is 0.634 in assay [7]; -0.191 in assay [9]; -0.0994 in [10]; -0.371 in assay [11]; 1.77 in [15]; 0.269 in [17]. Besides, the composite z-score in [18] was -1.64; in assay [19], -0.937; in assay [20] it was -0.0246. Besides, the z-score in assay [8] is 0.452 (inactive); in [12], -1.17 (inactive); in assay [13] it was -3.06 (inactive); in assay [14], 1.03 (inactive); in assay [16], 0.888 (inactive).

Consider `C=C(/C(=C/C[C@H](OC(C)=O)c1ccccc1OCCO)c1cnc2ccccc2c1)C(C)C`, for which the composite z-score in assay [1] is 0.168; in [2], 0.126; in [3] it was -0.0419; in assay [4], 0.324; in assay [5], 0.775; in [6], 0.586. For the same molecule, the composite z-score in assay [7] was 0.87; in assay [9], 0.0254; in assay [10] it was 0.0274; in [11], 0.491; in [15], 1.85; in assay [17] it was -0.0251. Besides, the composite z-score in assay [18] is 1.24; in assay [19] it was 0.909; in assay [20], -0.044. Further, the z-score in assay [8] was -0.607 (inactive); in [12] it was 0.0556 (inactive); in assay [13] it was -0.0759 (inactive); in assay [14] it was 1.11 (inactive); in [16], -0.0733 (inactive).

For the molecule `CCCCCCc1nc(-c2cc(C)c(OC)c(C)c2)cc2c1[Si](C(C)C)(C(C)C)OC2`, the composite z-score in assay [1] was 0.0546; in assay [2] it was -0.375; in assay [3], -0.0507; in [4] it was -0.278; in assay [5] it was -0.274; in assay [6], -0.405. The composite z-score in [7] is -0.449; in [9], -0.272; in assay [10] it was 0.35; in [11], 1; in [15] it was -0.0784; in assay [17] it was -0.0575. The composite z-score in assay [18] was 0.187; in assay [19], -0.129; in assay [20], -0.0828. Besides, the z-score in assay [8] was 0.515 (inactive); in assay [12] it was -0.389 (inactive); in assay [13], -0.114 (inactive); in [14] it was -0.264 (inactive); in assay [16], 0.344 (inactive).

Regarding `COC(=O)[C@@]1(CCC(=O)OC(C)(C)C)N=C(c2ccc(OCCCO)cc2)O[C@H]1c1ccccc1N=[N+]=[N-]`, the composite z-score is 0.165 in assay [1]; -0.15 in assay [2]; -0.0354 in assay [3]; -0.312 in assay [4]; -0.0015 in assay [5]; 1.26 in [6]. In addition, the composite z-score is 1.06 in assay [7]; -0.161 in assay [9]; 0.119 in assay [10]; 1.28 in assay [11]; 1.83 in assay [15]; -0.309 in assay [17]. Also, the composite z-score in assay [18] is 0.714; in [19], 0.388; in assay [20], -0.0828. Also, the z-score in assay [8] is 3.09 (inactive); in assay [12], 0.0049 (inactive); in assay [13], -0.786 (inactive); in assay [14] it was 33.6 (active); in assay [16], 0.817 (inactive).

`C=CCC(OC(C)=O)[C@@H]1[C@@H](N(Cc2ccc(-c3ccccc3)cc2)C(=O)c2cccc3ccccc23)c2cc(OCCCO)ccc2N1C(=O)c1ccc(-c2ccccc2)cc1` (stereo not given in full): the composite z-score was 0.103 in assay [1]; 0.177 in [2]; 0.0521 in assay [3]; 0.19 in assay [4]; 0.0198 in [5]; -0.0375 in assay [6]. The composite z-score is -0.159 in assay [7]; 0.461 in assay [9]; -0.0006 in assay [10]; 0.245 in assay [11]; 0.796 in assay [15]; 0.0159 in assay [17]. The values for the composite z-score in [18], in [19] and in assay [20] were 0.0623, -0.0827 and 0.0009, respectively. The z-score in assay [8] was -1.45 (inactive); in [12], 0.21 (inactive); in assay [13] it was -0.234 (inactive); in assay [14], -0.438 (inactive); in [16] it was 1.17 (inactive).

For the molecule `COC(=O)C(CC#Cc1ccc2c(c1)[C@]1(C(=O)N2)[C@H](c2ccc(OCCO)cc2)N2[C@H](c3ccccc3)[C@H](c3ccccc3)OC(=O)[C@H]2[C@@H]1C(=O)Nc1nc2ccccc2s1)C(=O)OC`, the composite z-score was -0.319 in [1]; -0.164 in assay [2]; 0.0519 in assay [3]; 0.465 in assay [4]; 1.03 in assay [5]; 1.36 in assay [6]. Further, the composite z-score in assay [7] is 1.19; in assay [9] it was 0.582; in assay [10], 0.0156; in [11] it was 1.58; in [15], 2.45; in [17], -0.175. For the same molecule, the results for the composite z-score in assay [18], in [19] and in [20] were 1.41, 1.09 and 0.0562, respectively. Further, the z-score in assay [8] was 2.62 (inactive); in assay [12] it was 2.63 (inactive); in assay [13], 2.22 (inactive); in assay [14], 3.14 (inactive); in assay [16], 2.13 (inactive).

As for `CN1C(=O)C2C=CC(C(O)C#Cc3ccccc3)N(N3CCCCC3)C2C1=O` (stereo not given), the composite z-score worked out at 0.819 in assay [1]; 1.34 in assay [2]; 0.454 in assay [3]; 0.762 in [4]; 1.44 in assay [5]; 1.19 in assay [6]. Moreover, the composite z-score in [7] is 1.19; in [9], 1.16; in assay [10] it was -0.0655; in [11] it was 0.436; in assay [15], 0.58; in assay [17], 0.529. Further, the results for the composite z-score in assay [18], in [19] and in assay [20] were -0.287, 0.964 and 0.647, respectively. The z-score in assay [8] is -0.995 (inactive); in [12] it was 0.54 (inactive); in assay [13] it was -0.126 (inactive); in [14] it was -0.296 (inactive); in [16] it was 0.0497 (inactive).

Values taken from PubChem BioAssay.
